Results from PubChem BioAssay.

molecular target: Albumin (Bos taurus) (UniProt P02769); experiment: compounds binding labelled BSA control protein – biochemical, small-molecule microarray, Alexa647 label, 635/667 nm fluorescence, artefact control for SMM control protein annotation, profiling panel (AID 1118); conditions: BSA-A647 binding, fluorescence 635 nm, higher = more signal;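 also: score merges 667 nm emission intensity and signal-to-noise per printed compound spot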
Sequence (P02769 whole entry, looked up): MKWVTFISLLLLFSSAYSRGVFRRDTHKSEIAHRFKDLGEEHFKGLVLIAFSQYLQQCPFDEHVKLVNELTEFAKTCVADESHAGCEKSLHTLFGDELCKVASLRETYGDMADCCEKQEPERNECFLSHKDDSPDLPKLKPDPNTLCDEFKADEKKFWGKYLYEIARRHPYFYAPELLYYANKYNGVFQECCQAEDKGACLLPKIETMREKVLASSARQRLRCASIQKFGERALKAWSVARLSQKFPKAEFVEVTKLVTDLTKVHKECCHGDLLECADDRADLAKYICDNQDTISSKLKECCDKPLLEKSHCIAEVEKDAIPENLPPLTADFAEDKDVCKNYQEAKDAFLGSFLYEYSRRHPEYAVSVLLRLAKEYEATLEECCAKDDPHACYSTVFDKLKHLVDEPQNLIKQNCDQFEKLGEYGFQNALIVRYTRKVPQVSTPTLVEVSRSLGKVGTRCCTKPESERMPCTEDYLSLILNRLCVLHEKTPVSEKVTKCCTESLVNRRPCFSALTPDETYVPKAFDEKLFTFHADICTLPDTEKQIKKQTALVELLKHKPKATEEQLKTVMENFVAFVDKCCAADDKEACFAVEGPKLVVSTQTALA

| Compound | composite z-score |
| --- | --- |
| CCCNC(=O)OC[C@H]1O[C@H](CCON=CC[C@@H]2C=C[C@H](OC(C)=O)[C@@H](COC(C)=O)O2)C=C[C@@H]1Oc1ccc(OC)cc1 | 0.619 |
| O[C@@H](Cc1ccccc1)[C@H]1C2C=CCCC(c3ccccc3)=C2CN1Cc1cccc(Cl)c1 (stereo partly specified) | -0.158 |
| CCCC[C@@H]1C[C@H]1[C@@H](NS(=O)(=O)c1cccc2cccnc12)c1ccc(-c2ccccc2)cc1 | 0.41 |
| O=C1C2=CC[C@H]3C(=O)N(Cc4ccc5c(c4)OCO5)C(=O)[C@H]3[C@H]2[C@H](O)[C@@H]2O[C@H]12 | -0.176 |
| CCOC(=O)[C@H](CC(C)C)NC(=O)CCC1CC(OC(=O)NCCc2ccc(F)cc2)CC2(CCCC(COC(=O)NCc3ccccc3)O2)O1 (stereo partly specified) | 0.173 |
| CCCNC(=O)[C@@H]1c2ccccc2C(=O)N(Cc2ccccc2Cl)[C@H]1c1ccc(CO)cc1 | 0.414 |
| CO[C@@H]1COC(=O)CC=C[C@@H](C)COC(=O)[C@H](COCc2ccccc2)NC(=O)CC=C[C@H]1C | -1.2 |
| C=COC[C@H]1CN2[C@@H](CC[C@@H](C)[C@@H]2c2ccc(Br)cc2)C(=O)O1 | 0.496 |
| COC(=O)[C@H](C)NC(=O)CCC1CC(OC(=O)NCCc2ccc(F)cc2)CC2(CCCC(COC(=O)NCCc3ccc(Cl)cc3)O2)O1 (stereo partly specified) | -0.167 |
| COCCCNC(=O)[C@@]1(Sc2ccc(C)cc2)CC(=O)N(Cc2ccccc2)[C@@H]1c1ccc(CO)cc1I | 0.757 |
| Cc1ccc(S(=O)(=O)N[C@@H]2COC(=O)[C@H](C)COC(=O)CC=C[C@H]2C)cc1 | -0.601 |
| C=CC[C@]1(C(=O)NCc2ccccc2)N=C(c2ccc(OCCCO)cc2)O[C@H]1c1ccccc1 | 0.866 |
| CCOc1ccc(N2C(=O)/C(=C/C=C/c3ccccc3OC)S(=O)(=O)C2c2cccc([N+](=O)[O-])c2)cc1 (stereo unspecified) | 0.382 |
| CO[C@H]([C@@H](C)[C@H](OC)c1ccccc1)[C@H](C)[C@@H](OC)[C@H](C)C(C)=O | -0.529 |
| CC(=O)O[C@H]1C2=C(C(=O)[C@@H]3O[C@@H]31)[C@H]1C(C)O[C@@H]2[C@@]23C(=O)[C@@H]4O[C@@H]4[C@@H](O)C2=CO[C@H](C)[C@@H]13 (stereo partly specified) | 0.922 |
| CC(C)=NOCc1ccc(-c2cc(-c3ccccc3)no2)cc1 | -0.205 |

| Compound | composite z-score |
| --- | --- |
| C=CCC(OC(C)=O)[C@@H]1[C@@H](N(Cc2cc3ccccc3o2)C(=O)Cc2ccc(F)cc2)c2cc(OCCCO)ccc2N1C(=O)Cc1ccc(OC)cc1 (stereo partly specified) | 0.323 |
| CCN1C(=O)[C@H]2[C@H]3[C@H](O)C=CC(=O)[C@@H]3CC[C@H]2C1=O | -0.338 |
| CC(C)OC(=O)C=C1C[C@@H](c2ccc(C#N)cc2)O[C@@H](c2ccc(C#N)cc2)O1 | 0.992 |
| NC(=O)NCC#Cc1ccc2c(c1)[C@]1(C(=O)N2)[C@H](c2ccc(O)cc2)N2[C@H](c3ccccc3)[C@H](c3ccccc3)OC(=O)[C@H]2[C@@H]1C(=O)N1CCCCCCC1 | -0.476 |
| Cc1cc2c(nc1C)CCCN2CC(O)CN1CCN(C)CC1 (stereo unspecified) | -0.562 |
| C[C@@H]1C=CCC(=O)OC[C@H](C)C(=O)N[C@@H](C)C(=O)OC1 | -0.171 |
| COc1ccc([Si](C)(C)[C@@H]2[C@@H](CCO)O[C@]3(C(=O)N(Cc4ccc(NC(C)=O)cc4)c4ccccc43)[C@H]2C)cc1 | 0.78 |
| COc1ccc([Si](C)(C)[C@H]2[C@H](CC(=O)N3CCC[C@H]3CO)O[C@@]3(C(=O)N(Cc4cccc(N5C(=O)COc6ccccc65)c4)c4ccccc43)[C@@H]2C)cc1 | 0.34 |
| C[C@@H](c1ccccc1)N1C(=O)[C@H]2[C@H]3[C@H](O)C=CC(=O)[C@@H]3CC[C@H]2C1=O | 0.0343 |
| C=C(COC)/C(=C/C[C@H](OC(=O)c1ccncc1)c1ccc(CO)o1)c1cc(C(=O)OC)ccc1OC | 0.439 |
| COC(=O)CC=C[C@H](C)[C@H](CO)NS(=O)(=O)c1ccc(C)cc1 | -0.333 |
| C#CCCCON=C1C[C@@H](O)[C@@H](O)[C@@H]2[C@@H]3C(=O)N(c4cccc(Oc5ccccc5)c4)C(=O)[C@@H]3CC[C@@H]12 | 0.487 |
| CC(C)(C)OC(=O)CC[C@]1(C(N)=O)COC(c2ccc(OCCCO)cc2)=N1 | 0.617 |
| CC[C@@H](c1ccccc1)n1c(=O)n2n(c1=O)[C@H]1[C@H](O)[C@@H]3O[C@@H]3C(=NOCC=C(C)CCC=C(C)C)[C@H]1CC2 | -0.258 |
| COc1ccc(O[C@H]2C=C[C@@H](c3ccccc3)O[C@@H]2COC(=O)CCC(C)=NOC(C)CN2CCCCc3nc(C)c(C)cc32)cc1 (stereo partly specified) | -0.485 |
